The text below walks through data of PubChem BioAssay (NCATS).

Where “and” joins values, the source holds several entries; their conditions need not be identical. Identical values can stand only once. Results filed as inconclusive are left out. Calls of active or inactive are those of the source. Unless noted, calls come from the whole dose curve; as a rule, active = well fitted curve in the direction sought with a large enough effect; inconclusive = small, poorly fitted or top-dose-only effect, or another doubt; inactive = no such curve, though single readings can be large; an effect the other way counts as inactive or inconclusive.

The nature of test [1]: Cellular Toxicity (caspase-3) NIH 3T3 (AID 666).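 Note: caspase signal read after 16 h compound exposure; 0% = DMSO basal and 100% = 100 µM tamoxifen stimulation.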 In a few lines:
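Concentration-response qHTS in NIH 3T3 mouse fibroblasts scores caspase-3/7 activation as rising luminescence after 16 hr compound exposure. Signals are scaled between DMSO-only and 100 uM tamoxifen.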

Test [2] is described as follows: MultiTox-Fluor Cytotoxicity Assay - LYMP1-002 - Dead Cells (AID 960).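 Note: cells exposed to compound for 16 h at 37 °C; 0% = DMSO and 100% = tetraoctylammonium bromide; nearly all actives have a fitted effect of over 60% in size.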 In a few lines:
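Acute cytotoxicity in a human lymphoblastoid line is scored as rising dead-cell protease signal after 16 hr exposure at 37 C, measured fluorometrically (485/520).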

Test [3] in a line: Cell Viability - LYMP1-003 - Assay at 40 hr (AID 964). Note: series mostly up to about 92 µM; % is set by controls: 0 for no effect and ±100 for the full control effect; nearly all actives have a fitted effect of over 60% in size. The procedure, abridged:
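This qHTS cytotoxicity screen treats human lymphoblastoid cells (LYMP1-003) with compounds for 40 hr and quantifies cellular ATP via luciferase luminescence.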

A short description of test [4]: Cell Viability - LYMP2-003 (AID 965).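 Note: cells exposed to compounds for 24 h before reading; 0% = DMSO only and full effect = 92 µM tetraoctylammonium bromide; nearly all actives have a fitted effect of over 50% in size.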 In a few lines: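 CellTiter-Glo luminescence quantified ATP loss after 24 h compound treatment of LYMP2-003 lymphoblastoid cells at 37 C. Titration series were fitted with the standard Hill equation to give AC50.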
Test [5] in a line: Cell Viability - LYMP2-011 (AID 969).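 Note: cells exposed to compound for 24 hours; 0% = DMSO only and full inhibition = 92 µM tetraoctylammonium bromide; nearly all actives have a fitted effect of over 60% in size.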 The procedure, abridged:
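Acute toxicity is scored as a concentration-dependent drop in intracellular ATP of a human lymphoblastoid line after 24 hr treatment. Values are AC50s modeled with the Hill equation.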

Test [6] can be described thus: Cell Viability - LYMP2-019 (AID 973).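 Note: 0% = DMSO alone and full effect = 92 µM tetraoctylammonium bromide; nearly all actives have a fitted effect of over 55% in size.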 The procedure, abridged:
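Cells plated at 2500/well and allowed 5 hr at 37 C before compound addition. After 24 hr incubation, CellTiter-Glo reagent was added, plates sat 30 min at room temperature, and luminescence was recorded.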

Test [7] can be described thus: Cell Viability - LYMP2-023 (AID 975).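 Note: cellular ATP measured by luciferase luminescence as viability proxy; series mostly up to about 92 µM; cells exposed to compound for 24 hours at 37 °C; plate controls were DMSO only for no effect and 92 µM tetraoctylammonium bromide control for full effect; nearly all actives have a fitted effect of over 55% in size.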 In a few lines:
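Concentration-dependent drop in intracellular ATP measures acute cytotoxicity in a human lymphoblastoid line treated for 24 hours in complete culture medium. AC50 values are taken from Hill-equation fits of qHTS data.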

Test [8] in a line: Cell Viability - LYMP2-002 (AID 977).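 Note: series mostly up to about 92 µM; plate controls were DMSO only for no effect and 92 µM tetraoctylammonium bromide for full effect.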 In a few lines: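 Luminescent ATP readout (CellTiter-Glo, 30 min room temperature) after 24 h compound exposure at 37 C of a human lymphoblastoid line, 2500 cells/well. AC50 values derived by standard Hill fitting of qHTS concentration-response data.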
The nature of test [9]: Cell Viability - LYMP2-014 (AID 983).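 Note: series mostly up to about 92 µM; plate controls were DMSO only for no effect and 92 µM tetraoctylammonium bromide for full effect; nearly all actives have a fitted effect of over 50% in size.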 The procedure, abridged:
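Decrease in intracellular ATP after 24 hr treatment at 37 C, measured by luciferase luminescence, indicated cytotoxicity. Concentration-response data were fitted with the standard Hill equation to give AC50.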

For test [10], the target named is Peroxisome proliferator-activated receptor delta (Homo sapiens) (UniProt Q03181). Kind of test: qHTS assay for small molecule agonists of peroxisome proliferator-activated receptor delta signaling (AID 588534; calls by dose curve;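 note: 0% = DMSO basal wells and 100% = positive control agonist at 10 µM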). In a few lines:
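Reporter cells were plated and held 5 hrs at 37 C before compounds were added. After 18 hrs at 37 C, CCF4 dye was loaded for 2 hrs at RT and fluorescence measured.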
On the technique in general: qHTS replaces the single test concentration by a dilution series.

The nature of test [11]: qHTS assay for small molecule antagonists of retinoid X receptor alpha signaling (AID 588546; active = well fitted inhibition curve with a large enough effect in the signal ratio, with a control signal flat, not every such curve was filed as active; the % refers to the signal ratio;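 note: cells stimulated with 9-cis-retinoic acid as agonist; % is set by controls: 0 for no effect and ±100 for the full control effect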). As to conditions: HEK293T RXRa-UAS-bla, beta-lactamase ratio, antagonist mode; measured here: W530 green channel, cytotoxicity proxy. In a few lines: (§1)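 Beta-lactamase reporter inhibition, read as CCF4 fluorescence ratio (ex 405, em 460/530 nm) after 2 h at RT. HEK293T UAS-bla cells, 2500/well, were stimulated with 9-cis-RA at 500 or 100 nM final alongside test compound for 18 h at 37 C.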

Test [12] concerns the target Retinoic acid receptor RXR-alpha (Homo sapiens) (UniProt P19793). The test is described as above. To be noted: HEK293T RXRa-UAS-bla, beta-lactamase ratio, antagonist mode. The procedure, abridged: as §1
The target in test [13] is Voltage-gated inwardly rectifying potassium channel KCNH2 (Homo sapiens) (UniProt Q12809). Kind of test: qHTS Assay for Small Molecule Inhibitors of the Human hERG Channel Activity (AID 588834).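 Note: top concentration of the series differs between compounds; % is set by controls: 0 for no effect and ±100 for the full control effect; lower thallium flux fluorescence means stronger hERG block; nearly all actives have a fitted effect of over 50% in size.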 The procedure, abridged:
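Kinetic FDSS fluorescence; U2OS + hERG BacMam (~100 virus particles/cell); FluxOR Tl+ flux; ~10 min cpd; AC50 (Hill).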

The nature of test [14]: qHTS assay for small molecule disruptors of the mitochondrial membrane potential - 5 hr assay (AID 651755; calls by dose curve; note: % is set by controls: 0 for no effect and ±100 for the full control effect; nearly all actives have a fitted effect of over 40% in size). The procedure, abridged:
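HepG2 cells, attached overnight at 37C, were exposed to compound or DMSO for 5 hr at 37C, 5% CO2. Mito-MPS dye was then added for 30 min, and fluorescence read at 490/535 nm (monomers) and 540/590 nm (aggregates).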

Test [15] concerns the target Tumor necrosis factor (Homo sapiens) (UniProt P01375). Kind of test: qHTS assay to identify small molecules that stimulate Tumor Necrosis Factor-alpha (TNF-alpha) secretion (AID 651757; active = well fitted curve in the direction sought with a large enough effect in the signal ratio; the % refers to the signal ratio; note: 0% is about no effect). The procedure, abridged: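 Secreted TNF-alpha from compound-treated THP-1 cells (17 hrs, 37 C) was quantified with a homogeneous time-resolved fluorescence antibody assay.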
Test [16] is described as follows: Cell Viability - LYMP2-001 (AID 921).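 Note: series mostly up to about 92 µM; 0% = DMSO only and full inhibition = tetraoctylammonium bromide control wells; nearly all actives have a fitted effect of over 70% in size.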 The procedure, abridged:
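Cellular ATP loss read by luciferase luminescence after 24 h compound exposure at 37 C in complete medium. LYMP2-001 lymphoblastoid cells, 2500/well; qHTS concentration-response data fitted with Hill equation for AC50.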

Test [17] is described as follows: Cell Viability - LYMP2-017 (AID 972).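 Note: series mostly up to about 92 µM; cells exposed to compound for 24 hours at 37 °C; % is set by controls: 0 for no effect and ±100 for the full control effect; nearly all actives have a fitted effect of over 55% in size.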 The procedure, abridged: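 Steps: plate 2500 lymphoblastoid cells per well; incubate 5 hr at 37 C; add compound across a concentration series and incubate 24 hr at 37 C; add CellTiter-Glo and read luminescence after 30 min at room temperature; fit Hill curves for AC50.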
Test [18] is described as follows: Cell Viability - LYMP2-021 (AID 974).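 Note: compound exposure lasts 24 hours at 37 °C; % is set by controls: 0 for no effect and ±100 for the full control effect; nearly all actives have a fitted effect of over 55% in size.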 In a few lines: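 Concentration-response cytotoxicity in a human lymphoblastoid line: 24 hr treatment at 37 C in complete culture medium, tetraoctylammonium bromide as positive control, luminescent ATP quantitation as viability measure.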
The nature of test [19]: Cell Viability - LYMP2-022 (AID 987). In a few lines:
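Acute toxicity in a human lymphoblastoid line is scored as decreased intracellular ATP after 24 hr compound treatment at 37 C. ATP is measured by CellTiter-Glo luminescence; curves are fitted with the Hill equation to give AC50.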

Test [20] in a line: Cell Viability - LYMP2-024 (AID 988).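 Note: plate controls were DMSO only for no effect and 92 µM tetraoctylammonium bromide for full effect; nearly all actives have a fitted effect of over 60% in size.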 The procedure, abridged:
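Acute toxicity is measured as concentration-dependent loss of intracellular ATP in a human lymphoblastoid line treated 24 hours at 37 C. Luciferase luminescence quantifies ATP; AC50 values come from standard Hill-equation modelling.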

Peroxisome proliferator-activated receptor delta (Homo sapiens), sequence (Q03181 whole entry, looked up): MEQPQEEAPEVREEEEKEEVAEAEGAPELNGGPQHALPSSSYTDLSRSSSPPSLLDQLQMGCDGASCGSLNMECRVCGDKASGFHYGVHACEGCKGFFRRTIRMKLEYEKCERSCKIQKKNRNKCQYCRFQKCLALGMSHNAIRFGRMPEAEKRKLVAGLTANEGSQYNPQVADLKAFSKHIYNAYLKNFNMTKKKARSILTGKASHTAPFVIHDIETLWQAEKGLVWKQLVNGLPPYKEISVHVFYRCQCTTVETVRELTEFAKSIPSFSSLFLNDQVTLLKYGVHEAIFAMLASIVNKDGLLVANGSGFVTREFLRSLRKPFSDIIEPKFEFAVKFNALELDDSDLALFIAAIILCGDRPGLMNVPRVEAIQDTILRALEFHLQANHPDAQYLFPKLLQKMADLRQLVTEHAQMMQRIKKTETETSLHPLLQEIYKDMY
Tumor necrosis factor (Homo sapiens), sequence (P01375 whole entry, looked up): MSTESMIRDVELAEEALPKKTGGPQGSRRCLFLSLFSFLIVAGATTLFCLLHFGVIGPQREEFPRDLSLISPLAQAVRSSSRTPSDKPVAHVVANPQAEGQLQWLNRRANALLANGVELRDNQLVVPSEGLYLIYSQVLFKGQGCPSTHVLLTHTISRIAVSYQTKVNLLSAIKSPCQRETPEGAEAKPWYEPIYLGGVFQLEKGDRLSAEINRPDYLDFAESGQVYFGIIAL
Retinoic acid receptor RXR-alpha (Homo sapiens), sequence (P19793 whole entry, looked up): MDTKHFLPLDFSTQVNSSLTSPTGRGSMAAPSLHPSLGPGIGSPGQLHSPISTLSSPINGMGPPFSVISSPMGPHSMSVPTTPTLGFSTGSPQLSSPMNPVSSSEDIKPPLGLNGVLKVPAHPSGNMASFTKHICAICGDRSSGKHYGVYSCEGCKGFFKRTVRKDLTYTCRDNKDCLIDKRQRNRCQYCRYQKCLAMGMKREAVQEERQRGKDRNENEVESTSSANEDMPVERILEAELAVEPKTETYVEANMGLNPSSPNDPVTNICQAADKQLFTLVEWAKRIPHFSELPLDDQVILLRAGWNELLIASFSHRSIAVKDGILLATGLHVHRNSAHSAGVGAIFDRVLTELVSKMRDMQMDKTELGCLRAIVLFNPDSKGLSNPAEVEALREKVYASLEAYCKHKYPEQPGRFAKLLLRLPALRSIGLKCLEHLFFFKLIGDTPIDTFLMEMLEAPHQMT
Voltage-gated inwardly rectifying potassium channel KCNH2 (Homo sapiens), sequence (Q12809 whole entry, looked up): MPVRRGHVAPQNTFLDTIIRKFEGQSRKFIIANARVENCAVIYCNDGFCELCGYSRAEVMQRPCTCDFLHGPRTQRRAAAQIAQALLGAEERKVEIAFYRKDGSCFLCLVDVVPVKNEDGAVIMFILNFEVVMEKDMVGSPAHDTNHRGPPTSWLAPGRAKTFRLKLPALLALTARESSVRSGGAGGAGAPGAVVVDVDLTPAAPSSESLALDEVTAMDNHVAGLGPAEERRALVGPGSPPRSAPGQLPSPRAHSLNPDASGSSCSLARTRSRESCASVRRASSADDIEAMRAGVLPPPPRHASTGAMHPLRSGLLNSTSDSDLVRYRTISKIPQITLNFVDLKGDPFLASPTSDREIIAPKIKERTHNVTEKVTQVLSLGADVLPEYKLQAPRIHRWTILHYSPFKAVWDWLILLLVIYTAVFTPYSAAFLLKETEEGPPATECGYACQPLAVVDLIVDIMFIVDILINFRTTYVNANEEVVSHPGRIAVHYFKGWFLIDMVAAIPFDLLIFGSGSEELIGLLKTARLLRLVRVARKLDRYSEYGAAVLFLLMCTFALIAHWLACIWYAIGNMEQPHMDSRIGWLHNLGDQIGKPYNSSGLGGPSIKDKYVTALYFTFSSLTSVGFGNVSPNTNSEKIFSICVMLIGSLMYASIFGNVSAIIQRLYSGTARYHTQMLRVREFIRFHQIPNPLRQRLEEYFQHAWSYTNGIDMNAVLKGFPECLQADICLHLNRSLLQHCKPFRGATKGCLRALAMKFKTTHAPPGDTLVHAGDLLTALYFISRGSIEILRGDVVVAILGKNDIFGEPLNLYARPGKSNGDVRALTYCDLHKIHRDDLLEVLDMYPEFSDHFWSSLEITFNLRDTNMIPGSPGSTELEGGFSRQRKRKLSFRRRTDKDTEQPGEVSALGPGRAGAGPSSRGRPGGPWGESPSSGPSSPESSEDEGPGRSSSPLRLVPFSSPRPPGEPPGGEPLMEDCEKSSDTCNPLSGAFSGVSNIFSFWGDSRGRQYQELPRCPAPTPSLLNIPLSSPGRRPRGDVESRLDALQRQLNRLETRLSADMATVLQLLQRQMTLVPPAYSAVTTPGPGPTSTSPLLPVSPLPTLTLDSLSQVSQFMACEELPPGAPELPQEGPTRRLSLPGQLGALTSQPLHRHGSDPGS

For `ClC(Cl)=C(Cl)C(Cl)=C(Cl)Cl`, the compound was classed as inactive in test [1], in test [10] and in [15]. Further, the Potency result in test [2], in [3], in test [4], in test [5], in test [6] and in test [7] was “inactive” in each case. Also, the Potency entry in test [8], in test [9], in test [13] and in [14] was “inactive” in each case. For the same compound, the max response is -3.71% and -13.6% in test [11]; -0.928% (inactive) and 1.51% (inactive) in [12].
As for `COc1ccc(N)cc1`, the outcome in [1], in test [10] and in [15] was inactive. Further, the Potency entry in [16], in test [2], in test [3], in [4], in test [5] and in test [17] was “inactive” each time. Besides, the Potency entry in test [6], in [18], in test [7], in [8], in test [9] and in test [19] was “inactive” throughout. Besides, the Potency result in [20], in test [13] and in test [14] was “inactive” throughout. Besides, the max response was 0.204% and 7.89% in test [11]; -1.34% (inactive) and 19.9% (inactive) in test [12].
Turning to `CCCCOCCOP(=O)(OCCOCCCC)OCCOCCCC`, the compound was classed as inactive in test [1] and in test [10]. For the same compound, the Potency result in test [16], in test [2], in test [3], in test [4], in [5] and in test [17] was “inactive” each time. Also, the Potency entry in test [6], in test [18], in [7], in test [8], in test [9] and in test [19] was “inactive” each time. Further, the Potency result in test [20] and in test [14] was “inactive” throughout. Further, the max response is 2.76% and -5.2% in test [11]; -9.74% (inactive) and -1.56% (inactive) in test [12].
Take `C=CC(=C)C`: the call in test [1], in [10] and in test [15] was inactive. Also, the Potency entry in test [16], in [3], in [4], in test [5], in test [17] and in test [6] was “inactive” each time. The Potency entry in [18], in test [7], in test [8], in test [9], in [19] and in [20] was “inactive” in each case. For the same compound, the Potency result in test [13] and in [14] was “inactive” each time. The figures for the max response in [11] and in [12] were -1.77% and -0.537% (inactive), respectively.
Take `CCC[CH2][Sn]([Cl])([Cl])[Cl]`: the compound was called inactive in test [1], in test [10] and in [15]. In addition, the Potency entry in test [16], in test [2], in test [3], in test [4], in test [5] and in test [17] was “inactive” each time. The Potency result in test [6], in test [18], in test [7], in test [8], in test [9] and in [19] was “inactive” throughout. Also, the Potency entry in [20], in [13] and in test [14] was “inactive” in each case. The max response in [11] was -9.08% and -6.63%; in test [12], -1.26% (inactive) and -2.57% (inactive).
With `CC(Cl)Cl`, the result in test [1], in test [10] and in test [15] was inactive. For the same compound, the Potency entry in [16], in [2], in test [3], in [4], in test [5] and in test [17] was “inactive” in each case. In addition, the Potency entry in test [6], in [18], in [7], in test [8], in [9] and in [19] was “inactive” each time. The Potency entry in test [20], in [13] and in test [14] was “inactive” throughout. Further, the results for the max response in [11] and in test [12] were -2.19% and 21.2% (inactive), respectively.
Regarding `O=[N+]([O-])c1cccc2ccccc12`, the result in test [1], in test [10] and in [15] was inactive. Moreover, the Potency entry in test [16], in test [2], in [3], in [4], in test [5] and in test [17] was “inactive” in each case. The Potency result in test [6], in test [18], in test [7], in test [8], in test [9] and in [19] was “inactive” throughout. The Potency entry in [20], in test [13] and in test [14] was “inactive” throughout. In addition, the max response was -1.12% and -4.23% in test [11]; 5.1% (inactive) and -1.16% (inactive) in test [12].
